A selection: hits, their analogues and other compounds. The true share with any hit is near 7.2%.
FMDV antiviral = blocks foot and mouth disease virus | FMDV antiviral cell-based qHTS | Potency, µM (series often up to 57.9 µM), for the others: at the top dose activity change, negative = inhibition, hits mostly inhibitors | 1.2% of 410,000 active; calls by dose curve; tested in HEK293T cells; also: read-out not given here; nearly all actives have a fitted effect of over 45% in size
Sm TGR inh = blocks Schistosoma mansoni thioredoxin glutathione reductase. Q962Y6. purified TGR, DTNB reduction, TNB absorbance 405 nm. Potency, µM (titrated, usually from 114 µM), for inactives: at the top dose activity change, negative = inhibition, hits mostly inhibitors. 3% of 360,000 active. AID 485364; also: nearly all actives have a fitted effect of over 60% in size
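Kinetic colorimetric format: TGR-catalysed, NADPH-driven DTNB reduction monitored via TNB absorbance. Enzyme dispensed at 20 nM; compound exposure 15 min at room temperature before reaction start.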
RE007 growth inh = less growth of the S. pombe RE007 Vpr strain; S. pombe RE007 Vpr strain, BacTiter-Glo ATP luminescence, 24 h; Potency, µM (top dose mostly 92.2 µM), without a hit: at the top dose activity change, negative = less growth, most hits filed as inhibitors; 0.21% of 360,000 active; AID 651644; active = well fitted falling curve with a large enough effect; inconclusive = small, poorly fitted or top-dose-only effect; inactive = no such curve, though single readings can be large or run the other way; also: nearly all actives have a fitted effect of over 50% in size
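Fission yeast RE007 carrying one integrated HIV-1 vpr copy, seeded at OD 0.01 in PMG+AL medium with 23 nL pinned compound. Grown 24 h at 30 degrees; viability read by BacTiter-Glo luminescence after 5 min.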
LASV entry inh = Lassa virus entry inhibition | Lassa virus pseudotype entry inhibition, cell reporter | Potency, µM (series often up to 37.9 µM), inactives show at the highest dose activity change, negative = inhibition, actives largely listed as inhibitors | 1.2% of 300,000 active; calls by dose curve; tested in HEK293 cells; also: nearly all actives have a fitted effect of over 50% in size
HCV inh = inhibitors of hepatitis C virus infection. Huh7.5.1 HCVcc-Cre infection, luciferase reporter, 44 h. Potency, µM (titrated, usually from 41.8 µM), without a hit: at the highest dose activity change, negative = inhibition, usual class: inhibitors. 3.4% of 340,000 active. AID 651820
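1,000 cells/well; 4 h culture; + compound; + HCVcc-Cre (~0.5 moi); 44 h; luciferase substrate, RT 15 min; read 15 sec.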
MARV entry inh = inhibitors of Marburg virus binding or cell entry; Marburg virus pseudotyped entry inhibition, cell reporter; Potency, µM (top dose mostly 37.8 µM), for the others: at the highest dose activity change, negative = inhibition, usual class: inhibitors; 1.8% of 300,000 active; calls by dose curve; tested in HEK293 cells
* marks the source's active call; other numbers are inactive results; ! = a repeat was not active; [ ] = another dose, or the depositor's remark. Unless noted, calls follow the shape of the dose curve; as a rule, active = well fitted curve in the direction sought with a large enough effect; inconclusive = small, poorly fitted or top-dose-only effect, or another doubt; inactive = no such curve, though single readings can be large; an effect the other way counts as inactive or inconclusive. % is scaled to controls: 0 for no effect and ±100 for the full control effect; potency is read from the fitted curve at half-maximal effect.

CCOc1ccc(NC(=O)c2nn(C)c3c2COc2ccccc2-3)cc1 was read as FMDV antiviral 13%, Sm TGR inh 7.9µM*, LASV entry inh -24%[46.1 µM] and MARV entry inh 17%[46.1 µM].
`CCN(CC)c1ccc(/C=N/Nc2cccc(C)c2)c(O)c1` gave FMDV antiviral 8%, Sm TGR inh 10µM*, RE007 growth inh 7%, LASV entry inh 0%, HCV inh -6% and MARV entry inh -18%.
Screening Cc1ccc(C)c(NC(=O)CSc2nc(=O)n(CCN3CCOCC3)c3c2CCC3)c1 returned FMDV antiviral -2%, Sm TGR inh 6% and LASV entry inh 5%[46.1 µM].
Screening O=C(Nc1ccc(F)cc1)c1cccc(N2C(=O)C3C4C=CC(C5CC45)C3C2=O)c1 (stereo unspecified) returned FMDV antiviral inconclusive, Sm TGR inh -11%, RE007 growth inh 1%, LASV entry inh inconclusive, HCV inh inconclusive and MARV entry inh -13%[46.1 µM].
For C=C(C)CSc1cc(C)c(C#N)c2nc3ccccc3n12 the results were FMDV antiviral inconclusive, Sm TGR inh 3.2µM*, RE007 growth inh -3%, LASV entry inh inconclusive, HCV inh 11µM* and MARV entry inh inconclusive.
Clc1ccc(OCc2nn3c(-c4ccco4)nnc3s2)cc1 was read as FMDV antiviral 0%, Sm TGR inh 32µM*, RE007 growth inh -7%, LASV entry inh 2%, HCV inh -1% and MARV entry inh -28%.
`CCCc1ccc(-c2ccc(C(=O)O)cc2)nc1` gave Sm TGR inh 0%, RE007 growth inh -5%, LASV entry inh 12µM*, HCV inh 21% and MARV entry inh inconclusive.
For COc1ccc(OCC(=O)OCc2cc(=O)n3nc(-c4cccs4)sc3n2)cc1 the results were FMDV antiviral -3%, Sm TGR inh 4% and LASV entry inh 7%[46.1 µM].
COc1ccc(CC(=O)Nc2ccc(-c3nnc(-c4ccccc4)o3)cc2)cc1OC was read as FMDV antiviral 43%, Sm TGR inh 0%, RE007 growth inh -10%, LASV entry inh 25%[14.3 µM], HCV inh 6% and MARV entry inh 20%.
For CCC(=O)N1CCc2cc(Br)cc(S(=O)(=O)CCC(=O)Nc3cccc(CC)c3)c21 the results were FMDV antiviral -18%, Sm TGR inh 7%, LASV entry inh 1%[46.1 µM] and MARV entry inh 0%[46.1 µM].
CCOC(=O)c1sc(S(C)(=O)=O)c2c1CCc1conc1-2 was read as FMDV antiviral 31%, Sm TGR inh 13µM*, RE007 growth inh 8%, LASV entry inh -22%, HCV inh -17% and MARV entry inh 28%[46.1 µM].
`COc1ccc(-n2c(=O)c3c(c4cc(OC)ccc4n3C)n(C)c2=O)cc1` gave FMDV antiviral -1%, Sm TGR inh -3% and LASV entry inh 18%[46.1 µM].
For CS(=O)(=O)c1ncc(Cl)c(C(=O)Nc2ccc3ccccc3c2)n1 the results were FMDV antiviral 13µM*, RE007 growth inh -1%, LASV entry inh inconclusive, HCV inh 11µM* and MARV entry inh 8.9µM*.
`CCN1C(=O)[C@@H]2[C@@H](c3ccc(-c4ccc(OC)cc4)cc3)N3CCCC[C@@]3(C(=O)OC)[C@@H]2C1=O` gave FMDV antiviral -3%, Sm TGR inh inconclusive, RE007 growth inh 18% and HCV inh 3.2µM*.
Screening O=C(NC1CCN(C(=O)Nc2cccc(Cl)c2)CC1)c1ccco1 returned FMDV antiviral -11%, Sm TGR inh -9%, RE007 growth inh 5%, LASV entry inh 11%, HCV inh 3% and MARV entry inh 21%[46.1 µM].
Screening CNC(=O)c1ccsc1NC(=O)c1sc2ccccc2c1Cl returned FMDV antiviral 6%, Sm TGR inh -8%, RE007 growth inh -1%, LASV entry inh 2%, HCV inh 11µM* and MARV entry inh inconclusive.
CCn1cc(C2=NC(C)(C)CO2)c2ccccc21 was read as FMDV antiviral 25%, Sm TGR inh 6%, RE007 growth inh 2%, LASV entry inh 2%, HCV inh 3.2µM* and MARV entry inh 1%.
Screening Cc1oc2cc3oc(=O)c(CCC(=O)NCCCN4CCOCC4)c(C)c3cc2c1C returned FMDV antiviral 18%, Sm TGR inh -17%, RE007 growth inh -18% and HCV inh 1.6µM*.
Screening CC(C)(C)c1ccc(CN2N=Nc3ccccc3S2(=O)=O)cc1 returned FMDV antiviral inconclusive, Sm TGR inh 13µM*, RE007 growth inh 6%, LASV entry inh 11µM*, HCV inh inconclusive and MARV entry inh inconclusive.
Cc1c(C(=O)OCc2nc3scc(-c4ccccc4)c3c(=O)[nH]2)cccc1[N+](=O)[O-] was read as FMDV antiviral 14µM*, Sm TGR inh 0%, RE007 growth inh -2%, LASV entry inh 14%, HCV inh inconclusive and MARV entry inh inconclusive.
For COc1ccc(NC(=O)C(C)N(c2ccccc2)S(C)(=O)=O)cc1 (stereo unspecified) the results were FMDV antiviral -11%, Sm TGR inh 3%, LASV entry inh 4%[46.1 µM] and MARV entry inh -8%[46.1 µM].
For Cc1ccc(NC(=O)c2cc(N3C(=O)CCC3=O)ccc2N2CCOCC2)cc1 the results were FMDV antiviral 13%, Sm TGR inh 8%, RE007 growth inh -8%, LASV entry inh 8%, HCV inh 20% and MARV entry inh -20%[46.1 µM].
COc1cccc(C(=O)N2CCc3c(C(=O)NC(C)c4ccco4)c(OC)cc(=O)n3CC2)c1OC (stereo unspecified) was read as FMDV antiviral 23%.
`O=C(CN1C(=O)COc2ccc(S(=O)(=O)N3CCCC3)cc21)N1CCN(c2ccc(Cl)cc2)CC1` gave FMDV antiviral -22%, Sm TGR inh 1%, LASV entry inh 10%[46.1 µM] and MARV entry inh inconclusive.
COCCn1c(N/N=C(C)/C=C/c2ccccc2)nc2c1c(=O)[nH]c(=O)n2C was read as Sm TGR inh 25µM*.
Screening CCOCCCN(C(=O)Nc1ccc(Cl)cc1)C1CCN(C(C)=O)CC1 returned FMDV antiviral -1%, Sm TGR inh 1% and LASV entry inh 3%[46.1 µM].
`Cc1ccc(C)c(Cn2c(=O)n(CCCCC(=O)NCc3ccccc3Cl)c(=O)c3ccccc32)c1` gave FMDV antiviral 0%, Sm TGR inh 3%, LASV entry inh 6%[46.1 µM] and MARV entry inh -1%[46.1 µM].
For CC1CC2(O)c3no[n+]([O-])c3CCC2N1O (stereo unspecified) the results were FMDV antiviral -3%, Sm TGR inh -16%, RE007 growth inh 1%, LASV entry inh -4%, HCV inh 9% and MARV entry inh 6%.
O=C1C2C3C=CC(O3)C2C(=O)N1CC(O)c1ccccc1 (stereo unspecified) was read as FMDV antiviral -12%, Sm TGR inh 11µM*, RE007 growth inh -15%, LASV entry inh 7%, HCV inh 17% and MARV entry inh 8%.

Source: PubChem BioAssay
